Source: PubChem
Compounds with a hit are over-represented: about 2.8% of the library has one in this group of screens.
Pol iota inh – inhibitors of human DNA polymerase iota. 390,000 tested, 1% active. Q9UNA4. AID 588590. Potency, µM (doses to about 115 µM), without a hit: top-dose activity, negative = inhibition, most hits filed as inhibitors. Pol iota fluorescent replication assay, 10 min; note: potency is the fitted concentration of half-maximal effect
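Pol iota at 10 nM preincubated 15 min with compounds at room temperature; reaction started with fluorescent substrate, 50 nM final. Fluorescence read kinetically at 0 and 10 min; buffer-only wells as negative control.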
Pol eta inh-1 – inhibitors of human DNA polymerase eta; Q9Y253; recombinant Pol eta, fluorescent DNA replication assay; Potency, µM (titrated, usually from 114 µM), for the others: at the highest dose activity change, negative = inhibition, usual class: inhibitors; 390,000 tested, 1.2% active; AID 588591; note: potency is the fitted concentration of half-maximal effect; % is set by controls: 0 for no effect and ±100 for the full control effect
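Pol eta (10 nM) was preincubated with compounds for 15 min at room temperature, after which fluorescent replication substrate (50 nM final) was added to start the reaction. Fluorescence was read kinetically at 0 and 10 min.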
WRN inhibitor – inhibitors of human WRN helicase | WRN helicase unwinding, fluorescent forked duplex, kinetic | Potency, µM (top dose mostly 114 µM), for the others: top-dose activity change, negative = inhibition, usual class: inhibitors | 360,000 tested, 0.46% active; note: potency is the fitted concentration of half-maximal effect; % is set by controls: 0 for no effect and ±100 for the full control effect; nearly all actives have a fitted effect of over 55% in size
Target sequence (Q14191 whole entry, looked up): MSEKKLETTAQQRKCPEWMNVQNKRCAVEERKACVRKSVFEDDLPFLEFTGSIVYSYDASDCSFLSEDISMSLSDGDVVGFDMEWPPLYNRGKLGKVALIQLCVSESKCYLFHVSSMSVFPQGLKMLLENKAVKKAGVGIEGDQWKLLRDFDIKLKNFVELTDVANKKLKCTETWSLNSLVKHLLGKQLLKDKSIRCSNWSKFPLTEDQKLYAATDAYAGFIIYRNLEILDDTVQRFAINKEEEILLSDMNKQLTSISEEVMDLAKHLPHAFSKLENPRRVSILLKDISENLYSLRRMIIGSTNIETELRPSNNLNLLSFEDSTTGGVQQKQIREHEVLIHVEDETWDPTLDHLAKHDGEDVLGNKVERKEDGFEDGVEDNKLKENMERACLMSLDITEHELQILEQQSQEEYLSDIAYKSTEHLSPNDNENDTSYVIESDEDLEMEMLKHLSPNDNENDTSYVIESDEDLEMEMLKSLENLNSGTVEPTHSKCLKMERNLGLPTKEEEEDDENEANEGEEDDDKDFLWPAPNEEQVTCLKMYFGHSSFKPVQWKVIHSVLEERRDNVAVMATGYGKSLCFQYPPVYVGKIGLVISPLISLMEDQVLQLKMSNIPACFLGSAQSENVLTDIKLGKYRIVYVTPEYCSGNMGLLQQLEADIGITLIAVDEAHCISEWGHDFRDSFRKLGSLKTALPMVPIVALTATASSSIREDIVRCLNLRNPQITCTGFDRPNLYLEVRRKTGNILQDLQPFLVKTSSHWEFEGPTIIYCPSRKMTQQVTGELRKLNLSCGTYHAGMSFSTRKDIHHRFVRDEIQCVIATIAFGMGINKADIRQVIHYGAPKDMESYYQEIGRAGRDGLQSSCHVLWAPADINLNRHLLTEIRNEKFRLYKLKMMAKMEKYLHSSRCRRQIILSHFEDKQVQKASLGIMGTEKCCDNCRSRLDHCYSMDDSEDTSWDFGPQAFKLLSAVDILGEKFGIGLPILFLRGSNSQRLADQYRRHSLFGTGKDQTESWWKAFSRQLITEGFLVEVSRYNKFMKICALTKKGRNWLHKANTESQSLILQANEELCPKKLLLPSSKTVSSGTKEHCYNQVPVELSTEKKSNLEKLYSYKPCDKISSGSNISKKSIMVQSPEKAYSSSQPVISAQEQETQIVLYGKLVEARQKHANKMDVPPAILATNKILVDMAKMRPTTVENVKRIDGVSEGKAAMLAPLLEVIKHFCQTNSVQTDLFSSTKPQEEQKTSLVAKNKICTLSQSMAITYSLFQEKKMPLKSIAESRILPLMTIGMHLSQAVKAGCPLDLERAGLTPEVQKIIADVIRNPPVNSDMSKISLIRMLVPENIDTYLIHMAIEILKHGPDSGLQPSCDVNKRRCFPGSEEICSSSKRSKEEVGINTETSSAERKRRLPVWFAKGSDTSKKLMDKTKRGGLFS
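Kinetic fluorescence helicase assay: unwinding of a quenched forked DNA duplex (100 nM final) with 2 mM ATP final raises red fluorescence (525/598 nm). Compounds sat 15 min at room temperature with 20 nM WRN beforehand.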
PI5P4Ka inh – blocks human PI5P4K alpha kinase activity; AID 652105; PI5P4Kalpha enzyme, ADP-Glo luminescence, 60 min; hits give low values; max response, %; 330,000 tested, 1.2% active; P48426; active = max response of -50% or lower; inconclusive = between -30% and -50%; inactive = -30% or higher; note: value at the top dose of about 77 µM; % is set by controls: 0 for no effect and ±100 for the full control effect
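Enzyme plus substrate dispensed, test compounds pinned in, then ATP (5 microM final) added. After 60 min at RT, ADP-Glo reagent 1 for 45 min and reagent 2 for 30 min preceded luminescence imaging.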
Pol kappa inh-1 – blocks human DNA polymerase kappa activity. Q9UBT6. purified Pol kappa, fluorescent DNA synthesis assay, 10 min. Potency, µM (doses to about 107 µM), for the others: at the highest dose activity, negative = inhibition, most hits filed as inhibitors. 400,000 tested, 0.53% active; note: potency is the fitted concentration of half-maximal effect; % is set by controls: 0 for no effect and ±100 for the full control effect
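Fluorescent qHTS in 1536-well format: enzyme (10 nM) and compound sat 15 min at room temperature before 50 nM substrate (final) was added. Signal taken at 0 and 10 min; no-enzyme buffer wells were negative controls.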
Pol beta inh – blocks human DNA polymerase beta activity; P06746; Pol beta primer extension/strand displacement, fluorescence kinetic; Potency, µM (top dose mostly 114 µM), inactives show at the highest dose activity change, negative = inhibition, actives largely listed as inhibitors; 340,000 tested, 1.3% active; AID 485314; note: potency is the fitted concentration of half-maximal effect; % is set by controls: 0 for no effect and ±100 for the full control effect
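Enzyme-only controls used 10 nM Pol beta; buffer lacking enzyme served as negative control. Compound preincubated 15 min, then 50 nM substrate added; 0 and 10 min reads at room temperature.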
GALK inh confirm – confirmation of human galactokinase (GALK) inhibitors; 150 tested, 70% active; shares compounds with Pol eta inh-1; Potency, µM (series often up to 115 µM), for inactives: at the highest dose activity, negative = inhibition, actives largely listed as inhibitors; purified GALK, Kinase-Glo ATP depletion luminescence
GALK redox cs – redox cycling activity in phenol red-HRP assay; shares compounds with Pol eta inh-1; Phenol red-HRP H2O2 redox cycling, absorbance 600 nm; Potency, µM (titrated, usually from 115 µM), without a hit: top-dose activity change, negative = H2O2 signal, most hits filed as inhibitors; 150 tested, 40% active
HEK293 viability – HEK-293 cytotoxicity, GALK inhibitor secondary. shares compounds with Pol eta inh-1. HEK-293 viability, ATP luminescence (CellTiter-Glo), 24/48 h. Potency, µM (highest dose often 46.1 µM), for inactives: top-dose activity change, negative = cytotoxicity, actives largely listed as inhibitors. 170 tested, 10% active. AID 2547; note: potency is the fitted concentration of half-maximal effect; % is set by controls: 0 for no effect and ±100 for the full control effect
Pol kappa inh-2 – confirmation of human DNA polymerase kappa inhibitors; shares compounds with Pol eta inh-1; purified Pol-kappa, fluorescent strand-displacement substrate; Potency, µM, hits mostly inhibitors; 920 tested, 76% active; AID 720501; note: potency is the fitted concentration of half-maximal effect
Pol eta inh-2 – Pol eta (human) inhibition, cherry-pick confirmation. shares compounds with Pol eta inh-1. Pol eta primer extension, TAMRA/BHQ fluorescence, 10 min. Potency, µM, usual class: inhibitors. 2,600 tested, 64% active. AID 720502; note: potency is the fitted concentration of half-maximal effect
An asterisk follows results filed as active; ? = inconclusive; / = not tested or not shown; [ ] = remark or other dose. Unless noted, calls come from the whole dose curve; as a rule, active = well fitted curve in the direction sought with a large enough effect; inconclusive = small, poorly fitted or top-dose-only effect, or another doubt; inactive = no such curve, though single readings can be large; an effect the other way counts as inactive or inconclusive.

SMILES	Pol iota inh	Pol eta inh-1	WRN inhibitor	PI5P4Ka inh	Pol kappa inh-1	Pol beta inh	Pol eta inh-2	others
Cc1ccc(S(=O)(=O)Cc2ccc(C(=O)N3CCC4(CC3)OCCO4)o2)cc1	?	13µM*	?	-5	?	10µM*	?
CC(C)CCC(=O)OC1CCC2C3CCC4=CC(=O)CC[C@]4(C)C3CC[C@]12C (stereo partly drawn)	/	/	/	/	2%[19.4 µM]	/	/
COc1ccc(N2C(=O)/C(=C/C=C/c3ccccc3[N+](=O)[O-])C(=O)NC2=S)cc1	16µM*	22µM*	25µM*	-91*	?	20µM*	?
COc1ccc(CCn2c(NN=C3CCCCC3)nc3c2c(=O)[nH]c(=O)n3C)cc1	18µM*	?	-5%	?	-18%	-23%	/
O=C1NC(=O)N(Cc2ccco2)C(=O)/C1=C\c1cccn1CCOc1ccc(Cl)cc1	13µM*	14µM*	50µM*	-54*	28µM*	28µM*	?
O=c1cc(-c2ccc(O)cc2)oc2c([C@H]3O[C@@H](CO)[C@@H](O)[C@@H](O)[C@@H]3O)c(O)cc(O)c12	/	/	/	/	-9%[12 µM]	/	/
O=C1NC(=O)C(=Cc2ccc3c(c2)OCO3)C(=O)N1	/	/	/	/	/	1%	/
Cc1ccccc1[N+](=O)[O-]	15%	-11%	4%	2	10%	/	/
CN1C(=O)C(=Cc2ccc(SC3CCCCC3)o2)C(=O)N(C)C1=O	?	22µM*	-32%	-6	-27%	22µM*	/	Pol kappa inh-2=?
CN1C(=O)/C(=C/c2ccc(N3CCCCCC3)o2)C(=O)NC1=S	?	?	-19%	-14	-15%	-17%	/
O=C1NC(=S)N(Cc2ccco2)C(=O)/C1=C\c1cccs1	/	/	/	/	/	1.1µM*	/	GALK inh confirm=?;GALK redox cs=2%;HEK293 viability=-2%
Cc1cccc(N2C(=O)NC(=O)/C(=C\c3ccc(N4CCOCC4)cc3)C2=O)c1	19%	-4%	?	?	-12%	-21%	/
CC(C)c1ccc(-n2c(O)c(/C=N/NC(=O)c3ccccc3O)c(=O)[nH]c2=S)cc1	-1%	-18%	-33%	-65*	-14%	7%	/
O=c1nc(/C=C/c2ccc(Cl)cc2Cl)cc(C(F)(F)F)[nH]1	?	32µM*	50µM*	-9	-5%	-8%	?
Cc1cc(/C=C2/C(=O)NC(=O)N(Cc3ccco3)C2=O)c(C)n1-c1ccccc1	2.2µM*	35µM*	?	?	71µM*	18µM*	76*
Cc1ccccc1N1C(=O)NC(=O)/C(=C\c2cc(Br)c(N3CCOCC3)o2)C1=O	?	3%	?	-75*	-24%	37%	/
CCOCCCNC(=O)c1c[nH]c2ccc(S(=O)(=O)N(C)c3ccc(Cl)cc3F)cc2c1=O	-29%	-13%	/	/	-4%[60.1 µM]	?	/
COc1ccc(C[C@@H]2c3cc(O)c(OC)cc3CCN2C)cc1O	64%	-14%	0%	-2	-17%	5%	/
Cc1ccc(/C=C2\C(=O)NC(=S)N(c3ccc(F)cc3)C2=O)o1	?	13µM*	?	-59*	25µM*	16µM*	30*	Pol kappa inh-2=17*
OC[C@H]1OC(O)C[C@@H](O)[C@@H]1O (stereo partly drawn)	?	-5%	-7%	0	0%	/	/
Cc1cccc(C(=O)Nc2nnc(SCC(=O)NCc3ccco3)s2)c1	30%	-10%	-1%	-9	-3%	/	/
O=C1NC(=O)N(Cc2ccccc2)C(=O)/C1=C\C=C\c1ccco1	16µM*	18µM*	50µM*	-62*	35µM*	20µM*	76*
Cc1ccc(OCCn2cccc2/C=C2/C(=O)NC(=O)N(Cc3ccco3)C2=O)cc1	8.9µM*	20µM*	?	?	28µM*	-14%	67*
O=C(O)Cn1cc(C=C2C(=O)NC(=O)NC2=O)c2ccccc21	?	6%	-11%	?	-18%	-1%	/
C[C@@H]1Cc2c(Cl)cc(C(=O)N[C@H](Cc3ccccc3)C(=O)O)c(O)c2C(=O)O1	/	/	/	/	-1%[60.1 µM]	/	/
SMILES	Pol iota inh	Pol eta inh-1	WRN inhibitor	PI5P4Ka inh	Pol kappa inh-1	Pol beta inh	Pol eta inh-2	others
N[C@@H](Cc1cc(I)c(O)c(I)c1)C(=O)O	32µM*	40µM*	?	-98*	50µM*	31%	30*
CCCCCCCCc1ccc(O)cc1	-9%	-18%	-13%	70	-30%	/	/
CC(C)Oc1ccc(CNC(=O)C2CCCN(S(=O)(=O)c3ccc4c(ccn4C)c3)C2)cc1 (stereo not drawn)	32%	-18%	/	/	-6%[60.1 µM]	-16%	/
Cc1ccc(NS(=O)(=O)c2ccc(Cl)c(N=Nc3c(O)[nH]c(=O)[nH]c3=O)c2)cc1Cl	?	22µM*	-11%[11.6 µM]	?	-3%	/	/	Pol kappa inh-2=60*
c1nc[n]([Sn]([CH]2CCCCC2)([CH]2CCCCC2)[CH]2CCCCC2)n1	/	/	/	/	13%[60.1 µM]	/	/
C=CCN1C(=O)/C(=C/c2ccc3c(c2)CCCN3CCC)C(=O)NC1=S	?	71µM*	56µM*	?	?	?	67*
O=S(=O)(c1ccc(Cl)cc1)c1cc(Cl)c(Cl)cc1Cl	/	/	/	/	-16%[60.1 µM]	/	/
